SMILES strings stand for the structures. Screen size: about 96,000 compounds; about 19,000 (20%) were called active. Only a sample is shown. Unmarked numbers belong to inactive results.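 The calls were made as follows: active = blocking of liver enzyme CYP2C9 beyond about 50% at 5 µM (limit read from the data); inactive = the rest.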

Among the data in PubChem BioAssay AID777 (Sanford-Burnham Center for Chemical Genomics, 2007) are inhibition values, retold here.

Cytochrome P450 2C9 (Homo sapiens), sequence (P11712 whole entry, looked up): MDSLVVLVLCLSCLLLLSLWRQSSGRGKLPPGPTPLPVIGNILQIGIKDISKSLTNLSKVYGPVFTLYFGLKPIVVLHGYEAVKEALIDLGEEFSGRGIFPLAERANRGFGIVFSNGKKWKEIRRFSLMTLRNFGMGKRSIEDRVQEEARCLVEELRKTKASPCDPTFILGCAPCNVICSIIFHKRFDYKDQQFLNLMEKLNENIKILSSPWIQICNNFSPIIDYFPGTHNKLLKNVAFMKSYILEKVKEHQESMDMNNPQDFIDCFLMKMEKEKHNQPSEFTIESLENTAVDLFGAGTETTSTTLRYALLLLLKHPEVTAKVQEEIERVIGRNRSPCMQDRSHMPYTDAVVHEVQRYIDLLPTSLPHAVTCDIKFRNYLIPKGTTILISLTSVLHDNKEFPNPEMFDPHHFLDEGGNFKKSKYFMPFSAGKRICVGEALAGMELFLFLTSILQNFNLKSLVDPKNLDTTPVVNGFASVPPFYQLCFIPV

The assay concerns the target Cytochrome P450 2C9 (Homo sapiens) (UniProt P11712). In words: blockers of cytochrome P450 2C9 activity – biochemical, luminescence, ADME assay, primary screen (AID 777). The conditions noted are these: CYP2C9 Supersomes, luciferin-H conversion, at 5 µM, hits give high values.
`CCC(c1nnnn1C1CCCC1)N(Cc1cccs1)Cc1cc2cccc(C)c2[nH]c1=O` (stereo not given): the inhibition (in general, the drop in the measured response relative to a control, in per cent) was -52.1%.

Regarding `O=C(Nc1c(C(=O)N2CCCCC2)cnn1-c1ccccc1)c1ccco1`, the inhibition is -0.7%.

For `O=C(NCCN1CCOCC1)[C@H](Cc1ccccc1)N1C(=O)c2ccccc2C1=O`, the inhibition is -32.6%.

Regarding `COc1ccc(C(=O)Nc2c(N)nc(SCC(=O)N3CCC(C)CC3)[nH]c2=O)cc1OC`, the inhibition was -5.6%.

Take `Cc1ccc(-n2c(SCC(=O)NCc3ccc4c(c3)OCO4)nnc2-c2cccnc2)c(C)c1`: the inhibition is 62.7% (active).

For the compound `O=C(Nc1cc(C(F)(F)F)ccc1Cl)c1cc2nc3c(c(C(F)(F)F)n2n1)CCCC3`, the inhibition was -42.8%.

Regarding `O=C(NCCOc1ccccc1)c1ccccc1`, the inhibition was -2.4%.

Take `Cc1cc(C(=O)OC(C)C(=O)Nc2cccc(S(=O)(=O)N3CCOCC3)c2)c(C)o1` (stereo not given): the inhibition is 97.4% (active).

As for `COC(=O)Cc1nc2ccccc2[nH]1`, the inhibition was 7.9%.

On to `CN(C)c1cc(N)c2ccccc2n1` (tested in a mixture with another compound), for which the inhibition was -21.6%.

Take `Cc1nc(NC(CC(C)C)C(=O)O)c2nc(C)oc2n1` (stereo not given): the inhibition was 15.1%.

For the compound `CCSc1nc(-c2ccc(OC)cc2)cc(-c2ccc(OC)cc2)c1C#N`, the inhibition was 75.3% (active).

Turning to `CS(=O)(=O)N(C(=O)NC(=O)NC1CCS(=O)(=O)C1)C1CCCCC1` (stereo not given), the inhibition is 9.2%.

Consider `Cn1c(=O)c2c(nc(OCc3cccnc3)n2Cc2ccccc2)n(C)c1=O`, for which the inhibition was 52.4% (active).

As to `Cc1cc(C)nc(NC(=O)C(C)N2C(=O)c3ccccc3C2=O)n1` (stereo not given), the inhibition was -15.6%.

Regarding `COc1ccc(/C=C2/S/C(=N/N=C3\CC4CCC3(C)C4(C)C)NC2=O)cc1` (stereo not given), the inhibition was -0.8%.

Regarding `CN1CCN(C(=O)C2C3C=CC(C3)C2C(=O)O)CC1` (stereo not given), the inhibition was -9.2%.

Turning to `Cc1ccc(-n2c(N)c(C(=O)N3CCOCC3)sc2=S)c(C)c1`, the inhibition is 8.6%.

As to `COc1ccc(Nc2ncc(C(=O)N3CCN(c4ccccc4OC)CC3)c3ccccc23)cc1`, the inhibition is 65.9% (active).

Consider `Cc1occc1C(=O)Nc1nnc(C2CCCCC2)s1`, for which the inhibition was 0.6%.

On to `O=C(CCC(=O)OCc1cccc(C(=O)Oc2ccccc2)c1)Nc1cccc2ccccc12`, for which the inhibition is 95.5% (active).

As for `CCCc1nc2scc(-c3ccc(C)cc3)c2c(=O)n1N`, the inhibition was 27.6%.

Turning to `CCCCn1c(SCC(=O)NCCc2ccc(OC)c(OC)c2)nc2c1c(=O)n(C)c(=O)n2C`, the inhibition was -17.3%.

Consider `O=c1[nH]c2ccccc2n2c(-c3ccccc3)nnc12`, for which the inhibition is 62% (active).

Take `COc1ccccc1N1CCN(Cc2nnnn2CCc2ccccc2)CC1`: the inhibition was 75% (active).

Take `Cn1c2c(c(=O)n(C)c1=O)C(c1cccc([N+](=O)[O-])c1)Nc1ccccc1O2` (stereo not given): the inhibition is 50.4% (active).

`Fc1c(F)c(C(F)(F)F)c(F)c(F)c1N1CCN(c2ccc3nnc(C(F)(F)F)n3n2)CC1`: the inhibition was 5.9%.

As for `CCOC(=O)c1ccccc1NC(=O)CC1Nc2ccccc2NC1=O` (stereo not given), the inhibition was 29.5%.

Consider `Cc1ccc(NC2=NC(c3ccccc3)n3c(nc(C)cc3=O)N2)cc1` (stereo not given), for which the inhibition was 35.5%.

With `COc1ccc(OCC(=O)NCCc2ccc(S(N)(=O)=O)cc2)cc1`, the inhibition was 41.9%.

On to `CC1(C)CC(=O)C2=C(C1)NCN(CCCN1CCOCC1)C2`, for which the inhibition is 3.8%.

For `CC(=O)N1C(=O)C2(Nc3ccccc3N2)c2ccccc21`, the inhibition is 4.4%.

Consider `O=C1CCc2cc(S(=O)(=O)N3CCC(C(=O)NCc4ccccc4Cl)CC3)ccc2N1`, for which the inhibition was 24.7%.

Take `CCOc1nc(OCC)nc(-n2cc(-c3ccccc3)nn2)n1`: the inhibition is 15.3%.

In the case of `COc1ccc(CN2CCCCC2C)cc1OC` (stereo not given), the inhibition is -9.7%.

On to `COc1ccc(Cc2nnnn2CC(=O)O)cc1`, for which the inhibition was -11.9%.

With `CC1(C)CC(=O)C(C=NCCN2CCN(C(=S)Nc3cccc(Cl)c3)CC2)=C(O)C1`, the inhibition is 51.8% (active).

With `Cn1c(=O)n(CCc2ccccc2)c(=O)c2c1nc1n2CCCN1c1ccccc1`, the inhibition is 14.3%.

Consider `N#CC1=C(N)N(c2ccc(F)cc2)C(=O)C1`, for which the inhibition is -13.8%.

Regarding `Cc1cccc(N(CC(O)CN(C)C)S(=O)(=O)c2ccccc2)c1` (stereo not given), the inhibition was 7.4%.

With `CCOCCN(C=O)c1cccc(OC)c1`, the inhibition was -20.4%.

Regarding `Cc1ccc(F)c(NC(=O)CCc2ccccc2)c1`, the inhibition was -15.7%.

As for `Cc1cccc(NC(=O)c2ccc3ccccc3n2)n1`, the inhibition is -0.8%.

As to `Cn1cccc1Cc1nnc(SCC(=O)NCCc2ccccc2)n1-c1ccc(F)cc1`, the inhibition is 48.3%.

For `CCOC(=O)C1=NNC2(c3ccc(Cl)cc3)C(=O)N(c3cc(C)cc(C)c3)C(=O)C12` (stereo not given), the inhibition was 64.1% (active).

On to `COc1ccc(N2CCN(C(c3cc4ccc(C)cc4[nH]c3=O)c3nnnn3C3CCCC3)CC2)cc1` (stereo not given), for which the inhibition is 75.7% (active).

Regarding `COCCN1Cc2cccc(C(=O)Nc3ccccc3OC)c2C1=O`, the inhibition is 34.5%.

Turning to `CCOC(=O)C(Sc1ncc(C#N)c(N)n1)C(C)C` (stereo not given), the inhibition was 25.3%.

Consider `O=C(Nc1ccc(Oc2ccccc2)cc1)c1ccco1`, for which the inhibition was 24.3%.

As for `Cc1ccc2nc(NC(=O)C3CCN(S(=O)(=O)c4ccc5c(c4)oc(=O)n5C)CC3)sc2c1`, the inhibition was -47.7%.

For `Cc1ccc(C(=O)N(CN2CCCC2=O)c2ccc(F)cc2)cc1`, the inhibition is -20%.

In the case of `CCN(CC(=O)Nc1ccccc1OC)C(=O)Cn1cnc2ccccc2c1=O`, the inhibition was 14.4%.

`Cn1c(=O)c2c(ncn2CC(COCc2ccccc2Cl)OCc2ccccc2Cl)n(C)c1=O` (stereo not given): the inhibition was 21.3%.

Consider `Fc1ccc(OCc2nn3c(Cn4nnc5ccccc54)nnc3s2)cc1`, for which the inhibition is 23.6%.

Consider `C=C(C)Cn1c(N2CCCC2)nc2c1c(=O)[nH]c(=O)n2C`, for which the inhibition is -5%.

Turning to `O=C(CN1CCN(CC(=O)Nc2ccc3c(c2)OCO3)CC1)Nc1ccc(F)cc1`, the inhibition was 33.1%.

In the case of `CC(C)C(=O)Nc1c(C(=O)c2ccc(F)cc2)oc2ccccc12`, the inhibition is -0.2%.

For `Cc1ccc(C(C)C)c(OCc2nnc(SCC(=O)Nc3nccs3)n2C)c1`, the inhibition is 3.8%.

For `Cc1c(C)c2cc3c4c(oc3c(C)c2oc1=O)CCCC4`, the inhibition was 9.6%.

For `Cc1nc2cc(NC(=O)NCc3ccccc3)ccc2o1`, the inhibition is -5.6%.

On to `Cc1ccc(C(=O)N2CCN(C(=O)N3CCOCC3)CC2)cc1`, for which the inhibition is 11.5%.

Regarding `CCc1ccc(NC(=O)CSc2nnc(-c3cnccn3)n2Cc2ccco2)cc1`, the inhibition is 41.8%.

Consider `CSCCC(NC(=O)c1ccco1)C(=O)OCC(=O)Nc1ncc(Cl)c(C)c1Cl` (stereo not given), for which the inhibition is 24.2%.

Take `Cc1ccc(-c2noc(CSc3nnc(-c4ccncc4)n3-c3ccc(F)cc3)n2)cc1`: the inhibition is 70.7% (active).

On to `CC(C)c1ccc(-c2nn[nH]n2)cc1`, for which the inhibition was 9.2%.

Take `CCn1c(=N)c(S(=O)(=O)c2ccc(F)cc2)cc2c(=O)n3ccccc3nc21`: the inhibition is -0.6%.

In the case of `CCOc1ccc(C(CC(=O)O)NC(=O)COc2ccccc2)cc1` (stereo not given), the inhibition was 5.2%.

For `CCC(C)(C(=O)NC1CCCC1)N(C(=O)CNC(C)=O)c1ccc(C)cc1` (stereo not given), the inhibition was 2.8%.

For `c1csc(CN2CCN(Cc3cccs3)C2c2cccs2)c1`, the inhibition is -9%.

For the compound `S=C(NCc1cccs1)Nc1ccc(Cl)cc1`, the inhibition is 53% (active).

Regarding `COc1ccccc1-c1cc(C(=O)N2CCCCC2)no1`, the inhibition is -15.6%.

Consider `CCC(=O)N(Cc1cc2cc(OC)ccc2[nH]c1=O)c1ccccc1C`, for which the inhibition was 36.4%.

For the compound `O=C(O)C1CC=CCC1C(=O)Nc1ccccc1C(=O)N1CCN(c2ccccc2)CC1` (stereo not given), the inhibition is 6%.

In the case of `Cc1ccccc1OC(=O)Cn1c(C(F)(F)F)nc2ccccc21`, the inhibition is 30.1%.

With `CCOC(=O)c1cc(NC(=O)c2ccc(Cl)cc2)c(=O)oc1-c1ccccc1`, the inhibition was -22.2%.

On to `CCOc1ccc(Nc2nc(Cc3nnc(SCC(=O)c4ccc(C)cc4)o3)cs2)cc1`, for which the inhibition was 83.7% (active).

Consider `COc1ccc(N(CCC#N)S(=O)(=O)c2ccc(Cl)cc2)cc1`, for which the inhibition is 19.8%.

Turning to `Cc1cccc(Cn2c(N3CCN(c4ccccc4)CC3)nc3c2c(=O)n(C)c(=O)n3C)c1`, the inhibition was 66.1% (active).

In the case of `Cc1nn(C)cc1/C=C1\CCC/C(=C\c2cn(C)nc2C)C1=O`, the inhibition is -46.5%.

Regarding `O=C1c2cccnc2C(Nc2ccc(S(=O)(=O)N3CCCCCC3)cc2)N1Cc1ccccc1` (stereo not given), the inhibition is 53.4% (active).

As to `O=C1CCC(C(=O)Nc2ccc(OC(F)F)cc2)N1` (stereo not given), the inhibition was 1.2%.

As for `CCOC(=O)N1CCN(C(=O)c2nn(-c3ccc(C)cc3)c(=O)c3c2c2ccccc2n3C)CC1`, the inhibition is 8.8%.

As to `CN(Cc1ccccc1)c1nc2c(c(=O)[nH]c(=O)n2C)n1CCSc1nc2ccccc2[nH]1`, the inhibition was 67.2% (active).

As for `CCOc1ccc(N(CC(=O)OC)S(=O)(=O)c2c(C)noc2C)cc1`, the inhibition was 24.4%.

Consider `COc1ccc(Oc2coc3cc(OC(=O)c4cncc(Br)c4)ccc3c2=O)cc1`, for which the inhibition is -54.5%.

As to `Cc1cccc(C(=O)Nc2ccc(C(=O)/C=C/c3cccs3)cc2)c1`, the inhibition was 26.4%.

As to `CCCNc1ncnc2sc(C)c(C)c12`, the inhibition was 8.4%.

As to `CCN(CC)CCn1c2ccc(Cl)cc2c2nc(C)sc21`, the inhibition is 46.4%.

With `CCOc1ccccc1N=C1NC(=O)CS1`, the inhibition was -11.8%.

As to `CCn1c(SCC(=O)NCC2CCCO2)nc2cc(S(=O)(=O)N3CCCCC3)ccc21` (stereo not given), the inhibition is 50.2% (active).

As for `c1ccc2c(CNn3cnnc3)cccc2c1`, the inhibition is -2.3%.

As to `COCCn1c(=O)[nH]c2cc(C(=O)NCc3cccnc3)ccc2c1=O`, the inhibition is -1.7%.

In the case of `CC(=O)NNc1cc(=O)c2c(=O)n(C)c(=O)n(C)c2[nH]1`, the inhibition is 6.5%.

Regarding `COc1ccccc1-c1nc(C(F)(F)F)c(OC)o1`, the inhibition is 17%.

Turning to `CCC1CCCCN1CCCNC(=O)Cn1nc(-c2ccccc2)ccc1=O` (stereo not given), the inhibition was 9.1%.
